Bioassay records from PubChem.
HBB splicing = alters splicing of the hemoglobin beta chain | HBB splicing reporter cell assay, activation; EGFP reporter with mutant IVS2-654 intron; response scale: normalised to 500 nM splice-correcting PNA | 65,000 compounds, 0.06% hits | Potency, µM (highest dose often 46.1 µM), without a hit: at the highest dose activation, actives largely listed as activators; also: potency is read from the fitted curve at half-maximal effect; 0% is about no effect
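Compounds were applied for 2 days to HeLa EGFP-654 cells, 500/well in Optimem with 2% FCS. The reporter's EGFP is disrupted by mis-splicing of beta-globin intron IVS2-654. Readout: summed well GFP fluorescence from 488 nm laser scanning; reference was 500 nM antisense […] 654 PNA.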
ERK AVP block = inhibitors of vasopressin-stimulated ERK signaling pathway; Potency, µM (series often up to 57.5 µM), for inactives: at the highest dose activity, negative = inhibition, actives largely listed as inhibitors; HEK293-V1b, vasopressin-stimulated pERK AlphaScreen; AID 995; 72,000 compounds, 0.99% hits; also: potency is read from the fitted curve at half-maximal effect; % is scaled to controls: 0 for no effect and ±100 for the full control effect; nearly all actives have a fitted effect of over 55% in size
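HEK293 cells stably expressing V1b receptor, seeded overnight in 1% FBS, were treated with compounds for 30 min at 37C, then stimulated 5 min with 25 nM vasopressin; phospho-ERK read by AlphaScreen SureFire after lysis.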
Peg3 imprint = inducers of genomic imprint erasure in mouse ES cells; Potency, µM (titrated, usually from 60.7 µM), inactives show at the highest dose activity change, positive = activation, most hits filed as activators; AID 1948; 110,000 compounds, 0.02% hits; mouse ES Peg3-LacZ reporter, beta-gal luminescence, 40 h; also: potency is read from the fitted curve at half-maximal effect
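Each well holds 300 Peg3LacZ-Neo (maternal) female ES cells incubated 40 h at 37C, 5% CO2. LacZ is measured by BetaGlo luminescence, with AC50 and maximum efficacy derived from dose-response curves.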
GFP derepression = epigenetic GFP locus derepression in mouse cells; mouse C127i GFP locus derepression, cytometry, 30 h; Potency, µM (doses to about 46.1 µM), for inactives: at the highest dose GFP derepression (activation); 68,000 compounds, 0.09% hits; AID 597; also: % of control where 0% means no effect
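Derepression screen: silenced CMV-GFP reporter in murine C127i cells, 30 h compound incubation at 37 C, washed cells imaged by laser-scanning cytometer to enumerate GFP-expressing objects of 20 to 120 um.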
Ub-GFP proteasome = ubiquitin-GFP accumulation via proteasome inhibition; Ubiquitin-GFP reporter cells, proteasome inhibition, GFP fluorescence; response scale: untreated = 0%, 10 µM MG-132 = 100%; Potency, µM (highest dose often 45.9 µM), inactives show at the top dose activation (GFP accumulation), most hits filed as activators; 67,000 tested, under 10 active; active = well fitted activation curve with a large enough effect, not every such curve was filed as active; inconclusive = small, poorly fitted or top-dose-only effect, or another doubt; inactive = no such curve, though single readings can be large or run the other way; also: potency is read from the fitted curve at half-maximal effect
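Proteasome blockade was scored as a rise in GFP-expressing U2OS cells carrying a ubiquitin(G76V)-GFP construct, imaged after 4 hr compound treatment at 37 °C across a 46 uM–2.9 nM series.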
An asterisk follows results filed as active; ? = inconclusive; / = not tested or not shown; [ ] = another dose, or the depositor's remark. Only a selection was taken, and hits are over-represented in it overall. Unless noted, calls follow the shape of the dose curve; as a rule, active = well fitted curve in the direction sought with a large enough effect; inconclusive = small, poorly fitted or top-dose-only effect, or another doubt; inactive = no such curve, though single readings can be large; an effect the other way counts as inactive or inconclusive.

SMILES	HBB splicing	ERK AVP block	Peg3 imprint	GFP derepression	Ub-GFP proteasome
COc1ccccc1-c1ccc2ncnc(N3CCOCC3)c2c1	-1%	10µM*	-12%	2%[9.22 µM]	1%
COc1cccc(-c2nc(NCc3ccccc3)c3ccccc3n2)c1	1%	?	-16%	3%[9.22 µM]	-1%
CC(C)Cn1c(N)c(C(=O)CSc2ccc3c(c2)OCCO3)c(=O)n(C)c1=O	-1%	2µM*	3%	3%	-3%
c1csc(CNc2ncncc2-c2ccc3c(c2)OCO3)c1	0%	6.3µM*	2%	-3%[9.22 µM]	0%
CCn1c(=O)cc(OCC(=O)Nc2nc(C)cs2)c2ccccc21	1%	-9%	-1%	17%	-9%
Nc1nc(Nc2ccccc2)nc2ccccc12	0%[57.5 µM]	13µM*	-87%	-2%	2%
CN(C)c1ccc(/C=C2/C(=O)Nc3ccccc32)cc1	2%	16µM*	-82%	1%	-1%
Cc1nc2ncnn2c(Nc2ccc3c(c2)OCO3)c1Cc1ccccc1	/	25µM*	-9%	4%	-5%
CC(=O)c1oc2ccccc2c1N	/	-22%	5%	1%	1%
NCCSc1nc(-c2ccccc2)c(-c2ccccc2)o1	4%[9.22 µM]	0%[11.5 µM]	0%[10.9 µM]	9%[9.22 µM]	6%[9.17 µM]
Nc1c(-c2nc(-c3ccc(F)cc3)cs2)c2ccccn2c1C(=O)c1ccc2c(c1)OCO2	/	/	-9%[10.9 µM]	/	/
O=C1C(SCCO)=C(SCCO)C(=O)c2ccccc21	2%	16µM*	-74%	1%	15%
COc1ccccc1-c1ccc2ncnc(N3CCN(C)CC3)c2c1	-1%	22%	-20%	-3%[9.22 µM]	-8%
CCc1nnc(NC(=O)CSc2nc3c([nH]c4ccccc43)c(=O)n2-c2ccc(F)cc2)s1	/	/	-15%[10.9 µM]	/	/
Cc1cc(C)c2c(c1)-c1c(ssc1=S)C(C)(C)N2C(=O)CSc1nncn1C	1%[0.0738 µM]	-20%	-8%	0%	21%[9.17 µM]
COc1ccc(Cc2nnc(-c3cccc(C)c3)o2)cc1OC	-1%	-18%	-11%	-5%	-3%
COc1ccccc1CNc1cc(-c2ccccc2OC)ncn1	-2%	7.9µM*	-16%	2%[9.22 µM]	3%
Cc1[nH]nc2c1-c1nc3ccccc3nc1C(C)(C)C2	-1%	13µM*	-21%	0%	3%
COC(=O)Nc1nc2c(C)cccc2s1	1%	-6%	-14%	-2%	0%
N#CC(=C(/N)Sc1ccccc1N)/C(C#N)=C(/N)Sc1ccccc1N	1%	0.2µM*	-34%	2%	-2%
CCC(=O)c1ccc(N2CCN(C(=O)COc3ccc(F)cc3)CC2)c(F)c1	-1%[0.0738 µM]	3.2µM*	-19%	-2%	-5%[9.17 µM]
Fc1ccc(Nc2ccnc(-c3ccoc3)n2)cc1	1%	32µM*	-7%	-1%[9.22 µM]	-4%
Cc1ccc(CN(Cc2ccco2)C(=O)c2cccc(C)c2)cc1	/	/	-7%[10.9 µM]	/	/
CCOC(=O)C1CCN(C(=O)COc2cc(C)c(Br)cc2C)CC1	-1%	-33%	-18%	3%	1%
O=C(CSc1nnc(COc2ccccc2Cl)o1)NC(=O)NC1CCCC1	0%[57.5 µM]	20µM*	-4%	0%	0%
SMILES	HBB splicing	ERK AVP block	Peg3 imprint	GFP derepression	Ub-GFP proteasome
COc1ccc(-c2c3c(nc4sc(C(=O)Nc5cc(C)on5)c(N)c24)CCC3)cc1	0%	7.9µM*	4%	-2%	-6%
COc1cccc(C(=O)N(Cc2cc3cc(C)ccc3[nH]c2=O)CC2CCCO2)c1 (centres undefined)	5%	?	-22%	3%	3%
CCCCc1c(C)nn(-c2nnc3c4ccccc4n(CC)c3n2)c1C	-1%	20µM*	-22%	-4%	0%
Cc1cn2c(=O)cc(COC(=O)c3cccc(NC(=O)c4ccc(C(C)(C)C)cc4)c3)nc2s1	/	/	-15%[10.9 µM]	/	/
CCCCC(=O)Nc1ccc(N2CCN(C(=O)CC)CC2)cc1	-1%	25µM*	-22%	0%	7%
Cc1cnc(NC(=O)CSc2nnc(Cc3ccccc3)n2C)s1	-1%	8%	?	-3%	0%
COC(=O)c1cccc(Nc2nc3ccccc3nc2C)c1	1%	25µM*	-17%	6%	12%
S=C(Nc1ccccc1)Nc1nccs1	-1%	?	-41%	32µM*	-7%
O=C(C(Cc1ccccc1)n1cccc1)N1CCCCC1 (centres undefined)	0%	-24%	-7%	-5%	5%
Clc1cccc(-n2ncc3c(N4CCN(Cc5ccccc5)CC4)ncnc32)c1	/	/	-16%[10.9 µM]	/	/
O=C(CSc1nc(-c2ccccc2)cs1)NC(=O)NCc1ccco1	-2%	25µM*	-71%	1%	1%
COc1ccccc1N1CCN(S(=O)(=O)c2ccccc2)CC1	1%	-2%	-12%	2%	4%
COc1ccc(NC(=O)c2oc3ccc(S(=O)(=O)N4CCCCC4)cc3c2C)cc1	/	/	-22%[10.9 µM]	/	/
Cc1cnc(CNc2ncncc2-c2ccc3c(c2)OCO3)cn1	1%	?	-6%	3%[9.22 µM]	3%
Cc1ccc(NC(=O)c2sc3nc(-c4cccs4)ccc3c2N)cc1F	/	/	-23%[10.9 µM]	/	/
O=S(=O)(c1ccccc1Cl)N1CCC(O)(c2ccc3c(c2)OCO3)CC1	/	32µM*	-9%	-1%	4%
CC(C)C(c1nnnn1Cc1ccco1)N1CCN(c2nc3ccccc3s2)CC1 (centres undefined)	0%	2µM*	-16%	-2%	-2%
COc1ccc(C2C(C#N)=C(N)SC(N)=C2C#N)cc1OC	/	/	/	8%[20.6 µM]	/
COCCn1c(=O)c(CCc2ccccc2)nc2cnc(N3CCOCC3)nc21	2%	-5%	4µM*	0%[9.22 µM]	2%
O=S(=O)(NC1CC2CCC1C2)c1ccc2c(c1)OCCO2 (centres undefined)	-2%	25µM*	-12%	3%	-8%
CC(=O)OCCNc1cc(N2CCN(C)CC2)c2noc3c2c1C(=O)c1ccccc1-3	1%	16µM*	-6%	7%	18%
O=C(COc1ccc(Cl)cc1)Nc1nc(-c2cccs2)cs1	0%[57.5 µM]	25µM*	-9%	4%	-1%
CCN1C(=O)CC(N2CCN(c3ccc(C(=O)c4ccccc4)cc3)CC2)C1=O (centres undefined)	6%	16µM*	-26%	10%	-4%
COc1ccc(CNc2cc(-c3ccccc3C)ncn2)c(OC)c1	1%	13µM*	-18%	-3%[9.22 µM]	-8%
COc1ccc(CCNc2oc(COc3ccc(Br)cc3)nc2C#N)cc1OC	-1%	20µM*	-19%	2%	-9%
CCOc1cccc(C(=O)Nc2cccc(-c3nc4ncccc4o3)c2C)c1	0%	13µM*	-15%	-3%	-4%
O=C(Nc1nc(-c2ccc(S(=O)(=O)N3CCCC3)cc2)cs1)c1cccs1	-1%	16µM*	-5%	2%	7%
Cc1nc(NCCc2cnc[nH]2)c2oc3ccccc3c2n1	-2%	-21%	-14%	3%	7%
